Measurements from PubChem BioAssay AID1159580 (chemical genetic matrix, 2015).
Several values for one entry are separate records, joined by “and”; a condition that tells them apart may be missing. Identical values can stand only once. Out of some 5,500 compounds screened, about 2,000 (36%) were called active. About 18% were inconclusive and are not listed. No stated cut-off is given here; in the data, active means normalized growth mostly below about 0.91 (no sharp cut-off); inconclusive means no clear call, values can overlap the other calls; inactive means mostly above about 0.92. The list shows a part of the results.

Assay: chemical genetic growth profiling, strain panel (AID 1159580);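 further: tested at 20 µM; growth read once vehicle control cultures reached saturation at 30 °C; 1 = growth at the plate median or of vehicle wells; lower values mean less growth of the strain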
Conditions: S. cerevisiae deletion strains, growth OD

Measured: normalized growth

O=c1[nH]cnc2c1ncn2C1O[C@H](CO)[C@@H](O)[C@H]1O (stereo partly drawn)
inactive: locus YAL013W, strain DEP1, active compounds read low 1.01 | locus YAL021C, strain ccr4, active compounds read low 0.989 | locus YAL026C, strain drs2, active compounds read low 1 | locus YAL030W, strain snc1, active compounds read low 0.989 | locus YBL061C, strain skt5, active compounds read low 0.995 | locus YBR009C, strain hhf1, active compounds read low 1.02 | locus YBR021W, strain FUR4, active compounds read low 1 | locus YBR023C, strain chs3, active compounds read low 0.998 | locus YBR171W, strain sec66, active compounds read low 0.978 | locus YBR229C, strain ROT2, active compounds read low 1 | locus YBR231C, strain swc5, active compounds read low 0.974 | locus YBR279W, strain paf1, active compounds read low 0.986 | locus YCL011C, strain gbp2, active compounds read low 1 | locus YCL016C, strain dcc1, active compounds read low 1 | locus YCL029C, strain bik1, active compounds read low 1.03 | locus YCL069W, strain vba3, active compounds read low 0.995 | locus YCR088W, strain abp1, active compounds read low 0.981 | locus YDL005C, strain med2, active compounds read low 0.987 | locus YDL035C, strain GPR1, active compounds read low 1.01 | locus YDL040C, strain nat1, active compounds read low 0.986 | locus YDL074C, strain BRE1, active compounds read low 1.01 | locus YDL101C, strain DUN1, active compounds read low 1.01 | locus YDL134C, strain PPH21, active compounds read low 1 | locus YDL185W, strain tfp1, active compounds read low 1.04 | locus YDL192W, strain arf1, active compounds read low 1.05 | locus YDR001C, strain nth1, active compounds read low 0.986 | locus YDR069C, strain doa4, active compounds read low 0.975 | locus YDR101C, strain arx1, active compounds read low 1.05 | locus YDR137W, strain rgp1, active compounds read low 1.01 | locus YDR159W, strain sac3, active compounds read low 0.968 | locus YDR162C, strain NBP2, active compounds read low 1.01 | locus YDR195W, strain ref2 0.958 | locus YDR297W, strain sur2, active compounds read low 0.993 | locus YDR318W, strain mcm21, active compounds read low 1.01 | locus YDR334W, strain swr1, active compounds read low 0.974 | locus YDR335W, strain msn5, active compounds read low 0.997 | locus YDR388W, active compounds read low 1.03 | locus YDR392W, strain spt3, active compounds read low 0.907 | locus YDR502C, strain sam2, active compounds read low 1.02 | locus YEL003W, strain gim4, active compounds read low 0.991 | locus YEL037C, strain rad23, active compounds read low 0.987 | locus YEL061C, strain CIN8 (second series), active compounds read low 0.989 | locus YEL061C, strain CIN8, active compounds read low 1 | locus YER015W, strain faa2, active compounds read low 0.982 | locus YER016W, strain bim1, active compounds read low 0.989 | locus YER110C, active compounds read low 1.03 | locus YER111C, strain swi4, active compounds read low 0.996 | locus YER155C, strain BEM2 (second series), active compounds read low 0.939 | locus YER155C, strain BEM2, active compounds read low 1.01 | locus YER167W, strain BCK2, active compounds read low 1 | locus YFR010W, strain ubp6, active compounds read low 0.983 | locus YGL078C, strain dbp3, active compounds read low 1.02 | locus YGL086W, strain mad1, active compounds read low 1.01 | locus YGL167C, strain pmr1, active compounds read low 0.978 | locus YGL173C, strain kem1, active compounds read low 0.988 | locus YGL227W, strain vid30, active compounds read low 0.98 | locus YGL240W, strain doc1, active compounds read low 1 | locus YGL248W, strain PDE1, active compounds read low 1.01 | locus YGL253W, strain hxk2, active compounds read low 0.988 | locus YGR135W, strain pre9, active compounds read low 0.998 | locus YGR252W, strain gcn5, active compounds read low 0.981 | locus YHR013C, strain ard1, active compounds read low 0.969 | locus YHR027C, strain rpn1, active compounds read low 0.997 | locus YHR030C, strain SLT2, active compounds read low 1 and 0.966 | locus YHR079C, strain IRE1 (second series), active compounds read low 1.03 | locus YHR079C, strain IRE1, active compounds read low 0.978 | locus YHR094C, strain hxt1, active compounds read low 1.02 | locus YHR129C, strain ARP1, active compounds read low 1 | locus YHR142W, strain chs7, active compounds read low 1.02 | locus YHR200W, strain rpn10, active compounds read low 1.03 | locus YIL066C, strain RNR3, active compounds read low 1.01 | locus YIL073C, strain SPO22, active compounds read low 1.12 | locus YIL125W, strain kgd1, active compounds read low 1.02 | locus YIR030C, strain dcg1, active compounds read low 1.04 | locus YJL092W, strain hpr5, active compounds read low 0.998 | locus YJL095W, strain BCK1 (second series), active compounds read low 0.987 | locus YJL095W, strain BCK1, active compounds read low 1.02 and 0.981 | locus YJL115W, strain asf1, active compounds read low 0.987 | locus YJL129C, strain trk1, active compounds read low 0.994 | locus YJL134W, strain LCB3, active compounds read low 1 | locus YJL154C, strain vps35, active compounds read low 0.982 | locus YJL164C, strain tpk1, active compounds read low 1.02 | locus YJL166W, strain qcr8, active compounds read low 1.01 | locus YJL168C, strain set2, active compounds read low 1.01 | locus YJL187C, strain SWE1 (second series), active compounds read low 1 | locus YJL187C, strain SWE1, active compounds read low 0.991 | locus YJR043C, strain POL32, active compounds read low 1.01 | locus YJR066W, strain TOR1, active compounds read low 0.925
